# Laboratory results as given in paper PMC11006913.
# Substitutions are numbered along the chain they refer to.
# Columns and labels:
# Assay in all cases: PBM; 200 nM protein, PBS
# Conditions in all cases: dsDNA, one strand shown
# [1] = target: T1, SIX6 (Homo sapiens, UniProt O95475 114-200, L143I)
# T1 sequence: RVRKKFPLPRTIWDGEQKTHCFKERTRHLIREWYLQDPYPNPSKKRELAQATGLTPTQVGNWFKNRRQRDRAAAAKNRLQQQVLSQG
# [2] = target: HOXB6 (Homo sapiens, UniProt P17509 132-218, K202E)
# [3] = target: HOXD13 (Homo sapiens, UniProt P35453 263-343, T313R)
# Sequence of HOXD13 (Homo sapiens, UniProt P35453 263-343, T313R) (P35453 263-343 T313R): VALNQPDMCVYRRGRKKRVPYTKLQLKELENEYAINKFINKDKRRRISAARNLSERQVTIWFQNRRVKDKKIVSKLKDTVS
# [4] = target: HOXD13 (Homo sapiens, UniProt P35453 263-343)
# Sequence of HOXD13 (Homo sapiens, UniProt P35453 263-343) (P35453 263-343): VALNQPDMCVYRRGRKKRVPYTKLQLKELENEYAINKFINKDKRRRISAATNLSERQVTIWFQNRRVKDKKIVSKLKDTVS
# [5] = target: HOXD13 (Homo sapiens, UniProt P35453 263-343, T313A)
# Sequence of HOXD13 (Homo sapiens, UniProt P35453 263-343, T313A) (P35453 263-343 T313A): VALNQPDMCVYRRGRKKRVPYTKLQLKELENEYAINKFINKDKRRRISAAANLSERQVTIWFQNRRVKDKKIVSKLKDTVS
# [6] = target: HOXB6 (Homo sapiens, UniProt P17509 132-218)
# Sequence of HOXB6 (Homo sapiens, UniProt P17509 132-218) (P17509 132-218): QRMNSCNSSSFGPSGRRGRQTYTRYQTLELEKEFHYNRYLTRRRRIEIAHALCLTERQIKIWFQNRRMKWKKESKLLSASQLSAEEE
# [7] = target: T2, NKX2-4 (Homo sapiens, UniProt Q9H2Z4 175-261)
# T2 sequence: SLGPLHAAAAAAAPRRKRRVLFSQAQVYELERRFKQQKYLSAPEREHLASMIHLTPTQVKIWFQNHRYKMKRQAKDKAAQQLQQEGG
# [8] = target: T3, NKX2-4 (Homo sapiens, UniProt Q9H2Z4 175-261, R246Q)
# T3 sequence: T2 sequence with R72Q
# [9] = target: ALX3 (Homo sapiens, UniProt O95076 139-225, N203Q)
# Sequence of ALX3 (Homo sapiens, UniProt O95076 139-225, N203Q) (O95076 139-225 N203Q): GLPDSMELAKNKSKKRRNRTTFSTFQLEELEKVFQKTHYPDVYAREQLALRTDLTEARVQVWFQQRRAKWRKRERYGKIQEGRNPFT
# [10] = target: ALX3 (Homo sapiens, UniProt O95076 139-225, N203S)
# Sequence of ALX3 (Homo sapiens, UniProt O95076 139-225, N203S) (O95076 139-225 N203S): as the sequence (O95076 139-225 N203Q) above, with Q65S counted along it
# [11] = target: ALX3 (Homo sapiens, UniProt O95076 139-225)
# Sequence of ALX3 (Homo sapiens, UniProt O95076 139-225) (O95076 139-225): as the sequence (O95076 139-225 N203Q) above, with Q65N counted along it
# [12] = target: ALX3 (Homo sapiens, UniProt O95076 139-225, L168Q)
# Sequence of ALX3 (Homo sapiens, UniProt O95076 139-225, L168Q) (O95076 139-225 L168Q): as the sequence (O95076 139-225 N203Q) above, with L30Q, Q65N counted along it
# [13] = target: ALX3 (Homo sapiens, UniProt O95076 139-225, L168V)
# Sequence of ALX3 (Homo sapiens, UniProt O95076 139-225, L168V) (O95076 139-225 L168V): as the sequence (O95076 139-225 N203Q) above, with L30V, Q65N counted along it
# [14] = target: T4, SIX6 (Homo sapiens, UniProt O95475 114-200, L143M)
# T4 sequence: T1 sequence with I30M
# [15] = target: ALX1 (Homo sapiens, UniProt Q15699 118-204, L144V)
# Sequence of ALX1 (Homo sapiens, UniProt Q15699 118-204, L144V) (Q15699 118-204 L144V): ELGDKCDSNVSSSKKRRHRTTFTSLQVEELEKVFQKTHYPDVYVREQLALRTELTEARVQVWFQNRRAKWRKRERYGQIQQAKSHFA
# [16] = target: ALX1 (Homo sapiens, UniProt Q15699 118-204, L144R)
# Sequence of ALX1 (Homo sapiens, UniProt Q15699 118-204, L144R) (Q15699 118-204 L144R): as the sequence (Q15699 118-204 L144V) above, with V27R counted along it
# [17] = target: ALX1 (Homo sapiens, UniProt Q15699 118-204)
# Sequence of ALX1 (Homo sapiens, UniProt Q15699 118-204) (Q15699 118-204): as the sequence (Q15699 118-204 L144V) above, with V27L counted along it
# [18] = target: HOXA2 (Homo sapiens, UniProt O43364 129-215, R185T)
# Sequence of HOXA2 (Homo sapiens, UniProt O43364 129-215, R185T) (O43364 129-215 R185T): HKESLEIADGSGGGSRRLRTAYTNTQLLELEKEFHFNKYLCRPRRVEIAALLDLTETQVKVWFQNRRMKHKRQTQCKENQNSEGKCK
# [19] = target: HOXA2 (Homo sapiens, UniProt O43364 129-215, R185K)
# Sequence of HOXA2 (Homo sapiens, UniProt O43364 129-215, R185K) (O43364 129-215 R185K): as the sequence (O43364 129-215 R185T) above, with T57K counted along it
# [20] = target: HOXA2 (Homo sapiens, UniProt O43364 129-215, Y150S)
# Sequence of HOXA2 (Homo sapiens, UniProt O43364 129-215, Y150S) (O43364 129-215 Y150S): as the sequence (O43364 129-215 R185T) above, with Y22S, T57R counted along it
# [21] = target: HOXA2 (Homo sapiens, UniProt O43364 129-215)
# Sequence of HOXA2 (Homo sapiens, UniProt O43364 129-215) (O43364 129-215): as the sequence (O43364 129-215 R185T) above, with T57R counted along it
# [22] = target: NKX3-2 (Homo sapiens, UniProt P78367 192-278, P234S)
# Sequence of NKX3-2 (Homo sapiens, UniProt P78367 192-278, P234S) (P78367 192-278 P234S): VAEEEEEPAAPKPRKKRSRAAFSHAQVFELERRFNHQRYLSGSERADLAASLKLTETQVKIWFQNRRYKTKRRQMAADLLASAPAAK
# [23] = target: NKX3-2 (Homo sapiens, UniProt P78367 192-278)
# Sequence of NKX3-2 (Homo sapiens, UniProt P78367 192-278) (P78367 192-278): as the sequence (P78367 192-278 P234S) above, with S43P counted along it
# [24] = target: T5, SIX6 (Homo sapiens, UniProt O95475 114-200, T139Q)
# T5 sequence: T1 sequence with T26Q, I30L
# Sequence of HOXB6 (Homo sapiens, UniProt P17509 132-218, K202E) (P17509 132-218 K202E): as the sequence (P17509 132-218) above, with K71E counted along it
sequence,measurement,setting,value
GATACATC,binding signal,[1],"10.4 upbm affinity estimate (log intensity, higher = more binding, comparable within an allelic series)"
CCACGGGC,binding signal,[2],"9 upbm affinity estimate (log intensity, higher = more binding, comparable within an allelic series)"
same,binding signal,[3],"9.41 upbm affinity estimate (log intensity, higher = more binding, comparable within an allelic series)"
same,binding signal,[4],"9.46 upbm affinity estimate (log intensity, higher = more binding, comparable within an allelic series)"
same,binding signal,[5],"9.44 upbm affinity estimate (log intensity, higher = more binding, comparable within an allelic series)"
same,binding signal,[6],"9.06 upbm affinity estimate (log intensity, higher = more binding, comparable within an allelic series)"
AGTTCGAG,binding signal,[7],"11.3 upbm affinity estimate (log intensity, higher = more binding, comparable within an allelic series)"
same,binding signal,[8],"11.6 upbm affinity estimate (log intensity, higher = more binding, comparable within an allelic series)"
TAATATTA,binding signal,[2],"10 upbm affinity estimate (log intensity, higher = more binding, comparable within an allelic series)"
same,binding signal,[9],"8.61 upbm affinity estimate (log intensity, higher = more binding, comparable within an allelic series)"
same,binding signal,[10],"8.68 upbm affinity estimate (log intensity, higher = more binding, comparable within an allelic series)"
TACATTAA,binding signal,[2],"10 upbm affinity estimate (log intensity, higher = more binding, comparable within an allelic series)"
same,binding signal,[9],"8.45 upbm affinity estimate (log intensity, higher = more binding, comparable within an allelic series)"
same,binding signal,[11],"11 upbm affinity estimate (log intensity, higher = more binding, comparable within an allelic series)"
same,binding signal,[12],"9.29 upbm affinity estimate (log intensity, higher = more binding, comparable within an allelic series)"
same,binding signal,[13],"9.07 upbm affinity estimate (log intensity, higher = more binding, comparable within an allelic series)"
same,binding signal,[10],"8.57 upbm affinity estimate (log intensity, higher = more binding, comparable within an allelic series)"
ATAGTATC,binding signal,[14],"11 upbm affinity estimate (log intensity, higher = more binding, comparable within an allelic series)"
CTCGTGCC,binding signal,[2],"9.04 upbm affinity estimate (log intensity, higher = more binding, comparable within an allelic series)"
same,binding signal,[15],"6.52 upbm affinity estimate (log intensity, higher = more binding, comparable within an allelic series)"
same,binding signal,[16],"6.32 upbm affinity estimate (log intensity, higher = more binding, comparable within an allelic series)"
same,binding signal,[17],"6.36 upbm affinity estimate (log intensity, higher = more binding, comparable within an allelic series)"
same,binding signal,[6],"8.84 upbm affinity estimate (log intensity, higher = more binding, comparable within an allelic series)"
CGGAGGCC,binding signal,[2],"8.93 upbm affinity estimate (log intensity, higher = more binding, comparable within an allelic series)"
same,binding signal,[18],"7.34 upbm affinity estimate (log intensity, higher = more binding, comparable within an allelic series)"
same,binding signal,[3],"9.47 upbm affinity estimate (log intensity, higher = more binding, comparable within an allelic series)"
same,binding signal,[19],"10.1 upbm affinity estimate (log intensity, higher = more binding, comparable within an allelic series)"
same,binding signal,[4],"9.47 upbm affinity estimate (log intensity, higher = more binding, comparable within an allelic series)"
same,binding signal,[5],"9.66 upbm affinity estimate (log intensity, higher = more binding, comparable within an allelic series)"
same,binding signal,[20],"10.3 upbm affinity estimate (log intensity, higher = more binding, comparable within an allelic series)"
same,binding signal,[21],"7.12 upbm affinity estimate (log intensity, higher = more binding, comparable within an allelic series)"
same,binding signal,[6],"8.97 upbm affinity estimate (log intensity, higher = more binding, comparable within an allelic series)"
ATCATGAT,binding signal,[1],"10.4 upbm affinity estimate (log intensity, higher = more binding, comparable within an allelic series)"
ACATTAAC,binding signal,[2],"10 upbm affinity estimate (log intensity, higher = more binding, comparable within an allelic series)"
AGCCTTGC,binding signal,[2],"9.12 upbm affinity estimate (log intensity, higher = more binding, comparable within an allelic series)"
same,binding signal,[18],"7.13 upbm affinity estimate (log intensity, higher = more binding, comparable within an allelic series)"
same,binding signal,[19],"10.3 upbm affinity estimate (log intensity, higher = more binding, comparable within an allelic series)"
same,binding signal,[20],"10.6 upbm affinity estimate (log intensity, higher = more binding, comparable within an allelic series)"
same,binding signal,[21],"7.12 upbm affinity estimate (log intensity, higher = more binding, comparable within an allelic series)"
same,binding signal,[6],"8.94 upbm affinity estimate (log intensity, higher = more binding, comparable within an allelic series)"
AGGCGCTC,binding signal,[2],"9.06 upbm affinity estimate (log intensity, higher = more binding, comparable within an allelic series)"
same,binding signal,[15],"6.32 upbm affinity estimate (log intensity, higher = more binding, comparable within an allelic series)"
same,binding signal,[16],"6.29 upbm affinity estimate (log intensity, higher = more binding, comparable within an allelic series)"
same,binding signal,[22],"10.5 upbm affinity estimate (log intensity, higher = more binding, comparable within an allelic series)"
same,binding signal,[17],"6.17 upbm affinity estimate (log intensity, higher = more binding, comparable within an allelic series)"
same,binding signal,[6],"8.87 upbm affinity estimate (log intensity, higher = more binding, comparable within an allelic series)"
same,binding signal,[23],"10.6 upbm affinity estimate (log intensity, higher = more binding, comparable within an allelic series)"
ATATCTAC,binding signal,[14],"11 upbm affinity estimate (log intensity, higher = more binding, comparable within an allelic series)"
AGTGCGTG,binding signal,[7],"11.3 upbm affinity estimate (log intensity, higher = more binding, comparable within an allelic series)"
CTCCGAAG,binding signal,[2],"9.06 upbm affinity estimate (log intensity, higher = more binding, comparable within an allelic series)"
same,binding signal,[6],"9.02 upbm affinity estimate (log intensity, higher = more binding, comparable within an allelic series)"
ATAGATAC,binding signal,[14],"10.9 upbm affinity estimate (log intensity, higher = more binding, comparable within an allelic series)"
same,binding signal,[24],"11.1 upbm affinity estimate (log intensity, higher = more binding, comparable within an allelic series)"
GGGTCCGA,binding signal,[2],"9.03 upbm affinity estimate (log intensity, higher = more binding, comparable within an allelic series)"
same,binding signal,[6],"9.07 upbm affinity estimate (log intensity, higher = more binding, comparable within an allelic series)"
CCAGTCCC,binding signal,[2],"9.1 upbm affinity estimate (log intensity, higher = more binding, comparable within an allelic series)"
same,binding signal,[6],"8.95 upbm affinity estimate (log intensity, higher = more binding, comparable within an allelic series)"
GGTATTAC,binding signal,[2],"9.66 upbm affinity estimate (log intensity, higher = more binding, comparable within an allelic series)"
same,binding signal,[6],"10.2 upbm affinity estimate (log intensity, higher = more binding, comparable within an allelic series)"
AATGTTGT,binding signal,[2],"9.62 upbm affinity estimate (log intensity, higher = more binding, comparable within an allelic series)"
same,binding signal,[6],"10.2 upbm affinity estimate (log intensity, higher = more binding, comparable within an allelic series)"
AGTTATTG,binding signal,[2],"9.58 upbm affinity estimate (log intensity, higher = more binding, comparable within an allelic series)"
same,binding signal,[6],"10.6 upbm affinity estimate (log intensity, higher = more binding, comparable within an allelic series)"
AATACCAA,binding signal,[2],"9.59 upbm affinity estimate (log intensity, higher = more binding, comparable within an allelic series)"
same,binding signal,[6],"10.2 upbm affinity estimate (log intensity, higher = more binding, comparable within an allelic series)"
CGCAGGAG,binding signal,[2],"9.14 upbm affinity estimate (log intensity, higher = more binding, comparable within an allelic series)"
same,binding signal,[6],"8.95 upbm affinity estimate (log intensity, higher = more binding, comparable within an allelic series)"
CCGGGGCA,binding signal,[2],"8.98 upbm affinity estimate (log intensity, higher = more binding, comparable within an allelic series)"
same,binding signal,[6],"8.98 upbm affinity estimate (log intensity, higher = more binding, comparable within an allelic series)"
CATTAGGC,binding signal,[2],"9.37 upbm affinity estimate (log intensity, higher = more binding, comparable within an allelic series)"
same,binding signal,[6],"10.4 upbm affinity estimate (log intensity, higher = more binding, comparable within an allelic series)"
GGTTTTTA,binding signal,[2],"9.65 upbm affinity estimate (log intensity, higher = more binding, comparable within an allelic series)"
same,binding signal,[6],"10.3 upbm affinity estimate (log intensity, higher = more binding, comparable within an allelic series)"
TAATGGAA,binding signal,[2],"9.72 upbm affinity estimate (log intensity, higher = more binding, comparable within an allelic series)"
same,binding signal,[6],"10.8 upbm affinity estimate (log intensity, higher = more binding, comparable within an allelic series)"
GCCCCGCA,binding signal,[2],"9.01 upbm affinity estimate (log intensity, higher = more binding, comparable within an allelic series)"
same,binding signal,[6],"9.08 upbm affinity estimate (log intensity, higher = more binding, comparable within an allelic series)"
